Source: PubChem BioAssay (NCATS)
Records with an inconclusive call do not appear. A call without a number means that no potency is given here. The source made the active and inactive calls. Calls follow the shape of the dose curve; as a rule, active = well fitted activation curve with a large enough effect; inconclusive = small, poorly fitted or top-dose-only effect; inactive = no such curve, though single readings can be large or run the other way. Numbered stars: 1 amine (or outer) side, 2 acyl side, 3 side chain; on linkers, the order of the positions; unused ones are H or OH. Square brackets hold non-standard residues; d marks the D form. Peptide text beside a SMILES is read from it. * marks the point of attachment. X1 = CCCCCCCCCC(=O)[C@H](C(=O)[*:2])[C@@H]1CNC(=O)[C@@H](N[*:1])CS1; Octanoyl = CCCCCCCC(=O)*

Test: Redox Reaction Profiling qHTS: Assay Interference Panel against the NCATS CANVASS Library (AID 1347401)
Settings: resazurin-DTT redox cycling, fluorescence, 15 min; series mostly up to 57.1 µM
Source text: Natural products and their derivatives continue to be wellsprings of nascent therapeutic potential. However, many laboratories have limited resources for biological evaluation, leaving their previously isolated or synthesized compounds largely or completely untested. To address this issue, the Canvass library of natural products was assembled (https://tripod.nih.gov/canvass), in collaboration with academic and industry researchers, for quantitative high-throughput screening (qHTS) across a diverse set of cell-based and biochemical assays. The pure (>85% purity by liquid chromatography/mass spectrometry [LC/MS]) Canvass library of 346 natural products were submitted by 45 academic laboratories and companies around the world. We collected pure natural products to circumvent deconvolution and structure elucidation due to time and resource limitations. The library was formatted into 1536-well plates and evaluated in 50 qHTS (in an 11-pnt concentration series) bioassays with broad scope of disease-relevant mechanisms. The resulting data set from 50 different assays was then systematically analyzed to identify overall trends and specific natural products with interesting biological activities. Reported herein are the results of each individual qHTS and their corresponding assay protocol. This profiling assay measures the resazurin-to-resorufin redox reaction in the presence of DTT and compound, and serves as a useful surrogate assay for measuring potential compound redox liability National Center for Advancing Translational Sciences (NCATS), Rockville, MD National Institute of Health (NIH), Bethesda, Maryland
Redox Profiling assay protocol: 1. In a black-solid bottom, medium binding, 1536-well plates (Greiner 789176), 4 uL of [1x] 5uM Resazurin + 200 uM DTT + buffer (50 mM HEPES pH 7.3 + 50 mM NaCl) was dispensed (into columns 1 - 48, rows 1 - 32) using a BioRAPTR FRD dispenser (Beckman Coulter). 2. 23 nL of compounds were pin transferred into the assay plates (columns 5 - 48) using the Kalypsis pin tool (Wako USA) equipped with a 1536-well pin heads. This yields a final concentration range of 0.002 - 127 uM. Control compound Chloranil (NCGC00091254-06) was also pinned (23 nL) into column 2, rows 1 - 32 (working concentration 10 mM, 1:2 dilution; 16 points titrations; n = 2). The final concentration range for the Chloranil was 0.002 to 57.2 uM. For 100% activation control, a single dose of 23 nL Chloranil (350 uM working concentration) was pinned to columns 3 and 4, rows 1-32 for a final concentration of 2 uM. 3. The assay plates were centrifuged for 15 seconds at 1000 rpm. 4. An initial fluorescence readout was obtained using the ViewLux plate reader (PerkinElmer) using a 525 nm excitation and a 598 nm emission filters. 5. The assay plates were incubated for 15 minutes in the dark. 6. After incubation, the final fluorescence readout was obtained using the ViewLux plate reader (PerkinElmer) using a 525 nm excitation and a 598 nm emission filters.
Potency is read from the fitted curve at half-maximal effect.

Row | SMILES | Potency
1 | CN1CCc2cc3c(c4c2[C@H]1[C@@H](O)c1ccccc1-4)OCO3 | 7.64 µM (active)
2 | CC1(C)CCC[C@]2(C)[C@@H]1CC[C@@]13C[C@@H](CC[C@H]12)C(C)(O)C3 (stereo not given in full) | inactive
3 | O=c1cc(-c2ccc(O)cc2)oc2c([C@@H]3OC(CO)[C@H](O)[C@@H](O)[C@H]3O)c(O)cc(O)c12 (stereo not given in full) | inactive
4 | OCc1ccc2ocnc2c1 | inactive
5 | CC(=O)NC[C@@H]1O[C@H](CC/C=C(C)/C(C)=C/C=O)[C@H](C)C[C@H]1O | inactive
6 | CC1(C)CC[C@]2(C(=O)O)CC[C@]3(C)C(=CC[C@@H]4[C@@]5(C)C[C@@H](O)[C@H](O)C(C)(C)[C@@H]5CC[C@]43C)[C@@H]2C1 | inactive
7 | C[C@@H]1C(=O)[C@]23CC[C@H]1C[C@]21O[C@H]2C(C)(C)C=CC(=O)[C@@]23COC1=O | inactive
8 | CC(C)(Br)[C@@H](Cl)C[C@H](Br)[C@](C)(Cl)/C=C/Br | 30.4 µM (active)
9 | C[C@@]12CCC[C@@](C)(C(=O)O)[C@H]1C[C@@H](O)[C@]13C[C@H]4C[C@H](O[C@@]4(C)C1)[C@@H]23 | inactive
10 | CS/C=C/C(N)=O | inactive
11 | C[C@@H]1O[C@H](c2c(O)cc(O)c3c(=O)cc(-c4ccc(O)cc4)oc23)[C@H](O)[C@H](O)[C@H]1O | inactive
12 | CCCCCCC[C@@H](C/C=C/CCC(=O)NCCc1c[nH]c2ccccc12)OC | inactive
13 | CC(=O)O[C@@H]1C=C2C(=O)OC[C@]2(O)[C@@]2(C)CCCC(C)(C)[C@H]12 | inactive
14 | CCCCCC[C@H](CCCCC[C@@H](O)C(N)=O)OC(=O)[C@@H]1CC=CN1C(=O)c1ccccc1O | inactive
15 | C=C1C[C@@]23C=CC(=O)[C@@](C)(CCCC(C)C(=O)O)[C@@H]2C[C@@H]1CC3 (stereo not given in full) | inactive
16 | O=C1CC(c2cc(O)cc(O)c2)Oc2cc(O)ccc21 (stereo not given) | inactive
17 | CC1C(=O)C23CCC1C[C@@]21O[C@H]2C(C)(C)C=CC(=O)[C@@]23COC1=O (stereo not given in full) | inactive
18 | C=C1C[C@@]23C=CC(=O)[C@@](C)(CCC(=O)Nc4c(O)ccc(C(=O)O)c4O)C2C[C@@H]1CC3O (stereo not given in full) | inactive
19 | C=C1C(=O)O[C@H]2[C@H]1CC/C(CO)=C\CC[C@@]1(C)O[C@@H]21 | inactive
20 | O=C1c2c(O)cc(O)cc2O[C@@H](c2ccc(O)cc2)[C@@H]1c1c(O)cc(O)c2c(=O)cc(-c3ccc(O)c(O)c3)oc12 | inactive

Row | SMILES | Potency
21 | O=C(O)Cc1c[nH]c2ccccc12 | inactive
22 | C=C1C(=O)O[C@H]2C[C@H](C)[C@@H]3CC(=O)C(C)=C3[C@H](O)[C@H]12 | inactive
23 | CCC[C@@H](C)/C=C(\C)[C@H](O)[C@H](C)/C=C/CC[C@@H](O)[C@H](C)[C@H](O)[C@H](C)[C@H](O)[C@H](C)[C@H]1O[C@H]([C@H](C)C(=O)O)CC[C@@H]1C | inactive
24 | C=C1C(=O)C[C@H]2C[C@@H]1[C@]2(C)CCC=C(C)C | inactive
25 | CC1(C)[C@H](Br)CC[C@]23C[C@]4(C)C(=O)CC12C[C@H]34 | inactive
26 | CCCCCCCC(=O)N[C@@H](CC(C)C)C(=O)N[C@H](C=O)CCC(=O)O (Octanoyl-Leu-Glu-aldehyde) | inactive
27 | O=Cc1ccc2n1C[C@@]1(C[C@H](O)[C@@H](CO)O1)OC2 | inactive
28 | CCCCCCCCCC(=O)[C@@H]1C(=O)N[C@@H](CC(C)C)C(=O)N[C@H](C)C(=O)N2CCC[C@H]2C(=O)N[C@@H](C(C)C)C(=O)N[C@H]2CS[C@H]1CNC2=O (cyclo(L[dA]PV[X1])) | inactive
29 | C=C[C@@]1(C)CC[C@@H]([C@H](C)C(=O)/C=C/C(C)C)O1 | inactive
30 | C=C1[C@H]2CC[C@@]3(C=CC(=O)[C@@](C)(CCC(=O)Nc4c(O)ccc(C(=O)O)c4O)C3C2)[C@H]1O (stereo not given in full) | inactive
31 | CO[C@@H]1C[C@@H](C[C@H]2CC[C@H](C)[C@H]([C@@H](C)C(=O)O)O2)O[C@]2(O[C@](C)([C@H]3CC[C@@](C)([C@@H]4O[C@@H]([C@H]5O[C@](C)(O)[C@H](C)C[C@@H]5C)C[C@@H]4C)O3)C[C@H]2C)[C@@H]1C | inactive
32 | C[C@@]12C[C@@H](C[C@H]3C(=O)O[C@@H](c4ccoc4)[C@H](OC(=O)c4ccccc4)[C@@H]31)OC2=O | inactive
33 | CNc1ccc(Cl)cc1C(=O)OC[C@]1(C)[C@H]2CC[C@]3(C)[C@@H](C[C@@H](OC)[C@H](C)[C@H]3C3=C(O)C(=O)OC3O)[C@]2(C)CC[C@H]1O (stereo not given in full) | inactive
34 | Oc1ccc(/C=C2/c3cc(O)cc(O)c3C(c3ccc(O)cc3)[C@H]2c2cc(O)cc(O)c2)cc1 (stereo not given in full) | inactive
35 | O=C(O)CC1OCc2c(O)cccc21 (stereo not given) | inactive
36 | C[C@@H]1O[C@@H](Oc2c(-c3ccc(O)cc3)oc3cc(O)cc(O)c3c2=O)[C@H](O)[C@H](O)[C@H]1O | inactive
37 | COC1C(O)C(OC(N)=O)C(Oc2ccc3c(O)c(NC(=O)c4ccc(O)c(CC=C(C)C)c4)c(=O)oc3c2C)OC1(C)C (stereo not given) | inactive
38 | C[C@H]1C[C@@H]([C@@H]2CC[C@]34O[C@H](CC[C@@]35C[C@H](C)C(=O)O5)CN24)OC1=O | inactive
39 | CC1C(=O)C23CCC1C[C@]21O[C@@H]2C(C)(C)C=CC(=O)[C@@]23COC1=O (stereo not given in full) | inactive
40 | C=CC(=C)CC[C@]1(C)[C@H]2C[C@H](OC(=O)C(C)CC)C=C3[C@H](OC(C)=O)O[C@H](OC(C)=O)[C@@]32[C@H](OC)C[C@@H]1C (stereo not given in full) | inactive
